Results from the supplement of paper PMC11732987, “Enantioselective OTUD7B fragment discovery through chemoproteomics screening and high-throughput optimisation” (Communications Chemistry, 2025).

What was measured:
Assay in all cases: log2 ratio of Biotin-Ahx-Ub-VS probe labelling (fragment/DMSO); higher = less target engagement (more negative = stronger competition), active = hit call of the paper (q ≤ 0.05, log2 ratio ≤ -1)
Details in all cases: compound concentration: 200 uM; treatment time: 3 h
OTUD6B = biological target: T1, OTUD6B (UniProt Q8N6M0)
T1 sequence (whole entry): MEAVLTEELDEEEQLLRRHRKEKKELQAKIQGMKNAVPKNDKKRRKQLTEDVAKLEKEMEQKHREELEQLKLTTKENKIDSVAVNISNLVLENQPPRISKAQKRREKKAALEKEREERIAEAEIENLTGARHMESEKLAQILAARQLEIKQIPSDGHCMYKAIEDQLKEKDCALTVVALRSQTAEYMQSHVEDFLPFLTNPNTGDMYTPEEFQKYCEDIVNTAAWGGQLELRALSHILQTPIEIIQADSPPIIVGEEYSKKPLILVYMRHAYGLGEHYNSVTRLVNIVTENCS
Procedure, shortened: (§1)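 Average log2 ratios of fragment over vehicle were obtained by unpaired t-test from global-median-normalised Spectronaut label-free quantities. Proteins with ≥2 unique peptides were included. HEK293T lysate (495 µg per sample) was treated in triplicate with fragment at 200 µM or vehicle for 3 h, then with Biotin-Ahx-Ub-VS at 0.5 µM final for 1 h, and labelled DUBs were NeutrAvidin-enriched and run by diaPASEF LC-MS/MS.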

OTUD7B = biological target: T2, OTUD7B (UniProt Q6GQQ9)
T2 sequence (whole entry): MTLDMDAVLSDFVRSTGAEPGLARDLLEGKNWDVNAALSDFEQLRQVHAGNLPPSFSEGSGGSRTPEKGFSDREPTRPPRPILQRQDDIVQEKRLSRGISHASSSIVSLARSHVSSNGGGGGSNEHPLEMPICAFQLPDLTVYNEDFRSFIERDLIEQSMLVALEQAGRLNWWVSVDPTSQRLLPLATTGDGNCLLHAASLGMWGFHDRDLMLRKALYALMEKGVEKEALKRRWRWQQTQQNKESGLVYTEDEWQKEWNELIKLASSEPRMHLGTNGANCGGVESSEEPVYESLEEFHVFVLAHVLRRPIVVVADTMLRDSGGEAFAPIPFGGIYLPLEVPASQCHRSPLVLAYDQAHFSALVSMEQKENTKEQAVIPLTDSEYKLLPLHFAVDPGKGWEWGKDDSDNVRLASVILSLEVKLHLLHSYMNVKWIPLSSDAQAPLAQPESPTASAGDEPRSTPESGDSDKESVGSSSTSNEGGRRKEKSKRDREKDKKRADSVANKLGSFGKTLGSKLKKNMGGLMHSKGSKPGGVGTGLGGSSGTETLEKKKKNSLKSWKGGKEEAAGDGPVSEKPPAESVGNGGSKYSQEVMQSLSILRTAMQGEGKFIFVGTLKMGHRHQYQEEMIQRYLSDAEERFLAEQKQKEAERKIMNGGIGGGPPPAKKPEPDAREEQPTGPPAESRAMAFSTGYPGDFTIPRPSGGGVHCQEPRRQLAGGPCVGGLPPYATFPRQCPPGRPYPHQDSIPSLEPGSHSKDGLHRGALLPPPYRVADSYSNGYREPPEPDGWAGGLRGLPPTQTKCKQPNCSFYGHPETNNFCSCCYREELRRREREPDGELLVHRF
Procedure, shortened: as §1

PRPF8 = PRPF8 (UniProt Q6P2Q9)
Procedure, shortened: as §1

PSMD7 = biological target: T3, PSMD7 (UniProt P51665)
T3 sequence (whole entry): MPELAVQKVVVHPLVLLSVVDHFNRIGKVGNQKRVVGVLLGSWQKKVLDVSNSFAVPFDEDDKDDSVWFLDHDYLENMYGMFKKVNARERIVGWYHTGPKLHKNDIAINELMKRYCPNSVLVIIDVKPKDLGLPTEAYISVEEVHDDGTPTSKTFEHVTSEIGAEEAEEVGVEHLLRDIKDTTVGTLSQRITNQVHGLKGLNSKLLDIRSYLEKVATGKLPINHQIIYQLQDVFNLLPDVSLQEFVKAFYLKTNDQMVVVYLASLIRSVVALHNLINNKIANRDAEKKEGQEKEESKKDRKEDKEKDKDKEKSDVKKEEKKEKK
Procedure, shortened: as §1

UCHL1 = UCHL1 (UniProt P09936)
Sequence of UCHL1 (P09936 whole entry, looked up): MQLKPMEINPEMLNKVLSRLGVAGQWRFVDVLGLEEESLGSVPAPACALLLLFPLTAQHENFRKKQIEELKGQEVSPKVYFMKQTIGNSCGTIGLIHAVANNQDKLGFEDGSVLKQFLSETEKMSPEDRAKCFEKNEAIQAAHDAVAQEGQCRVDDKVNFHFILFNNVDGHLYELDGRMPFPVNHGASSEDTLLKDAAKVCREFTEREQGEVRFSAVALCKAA
Procedure, shortened: as §1

UCHL3 = biological target: T4, UCHL3 (UniProt P15374)
T4 sequence (whole entry): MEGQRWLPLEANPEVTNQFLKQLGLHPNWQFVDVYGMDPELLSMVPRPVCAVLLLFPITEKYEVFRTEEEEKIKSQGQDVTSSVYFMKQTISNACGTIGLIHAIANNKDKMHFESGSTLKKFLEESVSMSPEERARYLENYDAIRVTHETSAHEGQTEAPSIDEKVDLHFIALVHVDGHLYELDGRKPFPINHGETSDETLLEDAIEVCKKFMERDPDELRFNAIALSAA
Procedure, shortened: as §1

UCHL5 = biological target: T5, UCHL5 (UniProt Q9Y5K5)
T5 sequence (whole entry): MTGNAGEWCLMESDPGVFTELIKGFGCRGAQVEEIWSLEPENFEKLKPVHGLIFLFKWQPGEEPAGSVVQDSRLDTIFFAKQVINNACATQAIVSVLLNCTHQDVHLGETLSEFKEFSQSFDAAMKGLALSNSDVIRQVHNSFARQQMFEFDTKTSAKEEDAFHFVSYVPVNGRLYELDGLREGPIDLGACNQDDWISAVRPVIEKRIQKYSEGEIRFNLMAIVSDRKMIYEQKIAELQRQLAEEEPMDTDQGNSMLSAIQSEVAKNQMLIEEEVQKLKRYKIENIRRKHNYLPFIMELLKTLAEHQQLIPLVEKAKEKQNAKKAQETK
Procedure, shortened: as §1

USP10 = USP10 (UniProt Q14694)
Sequence of USP10 (Q14694 whole entry): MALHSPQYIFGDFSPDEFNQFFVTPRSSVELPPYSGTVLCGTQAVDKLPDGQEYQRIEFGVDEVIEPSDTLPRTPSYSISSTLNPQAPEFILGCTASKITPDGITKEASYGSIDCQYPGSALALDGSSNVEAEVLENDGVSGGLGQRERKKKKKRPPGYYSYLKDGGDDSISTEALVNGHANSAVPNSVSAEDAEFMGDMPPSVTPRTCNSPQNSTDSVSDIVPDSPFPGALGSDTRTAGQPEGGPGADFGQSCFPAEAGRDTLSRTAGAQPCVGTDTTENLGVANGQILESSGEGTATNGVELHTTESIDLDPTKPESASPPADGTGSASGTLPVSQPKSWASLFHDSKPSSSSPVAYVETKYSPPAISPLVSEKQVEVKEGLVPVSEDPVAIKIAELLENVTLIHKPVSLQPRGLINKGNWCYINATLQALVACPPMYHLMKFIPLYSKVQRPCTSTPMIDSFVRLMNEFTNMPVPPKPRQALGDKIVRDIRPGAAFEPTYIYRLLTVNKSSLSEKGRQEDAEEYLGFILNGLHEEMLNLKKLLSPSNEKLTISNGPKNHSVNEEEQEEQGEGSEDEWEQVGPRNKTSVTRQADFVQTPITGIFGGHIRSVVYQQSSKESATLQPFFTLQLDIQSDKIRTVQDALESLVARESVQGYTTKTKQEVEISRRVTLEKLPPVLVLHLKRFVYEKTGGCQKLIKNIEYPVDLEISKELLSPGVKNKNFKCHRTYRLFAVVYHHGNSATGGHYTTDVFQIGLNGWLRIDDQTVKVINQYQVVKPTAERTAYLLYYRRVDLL
Procedure, shortened: as §1

USP15 = biological target: T6, USP15 (UniProt Q9Y4E8)
T6 sequence (whole entry): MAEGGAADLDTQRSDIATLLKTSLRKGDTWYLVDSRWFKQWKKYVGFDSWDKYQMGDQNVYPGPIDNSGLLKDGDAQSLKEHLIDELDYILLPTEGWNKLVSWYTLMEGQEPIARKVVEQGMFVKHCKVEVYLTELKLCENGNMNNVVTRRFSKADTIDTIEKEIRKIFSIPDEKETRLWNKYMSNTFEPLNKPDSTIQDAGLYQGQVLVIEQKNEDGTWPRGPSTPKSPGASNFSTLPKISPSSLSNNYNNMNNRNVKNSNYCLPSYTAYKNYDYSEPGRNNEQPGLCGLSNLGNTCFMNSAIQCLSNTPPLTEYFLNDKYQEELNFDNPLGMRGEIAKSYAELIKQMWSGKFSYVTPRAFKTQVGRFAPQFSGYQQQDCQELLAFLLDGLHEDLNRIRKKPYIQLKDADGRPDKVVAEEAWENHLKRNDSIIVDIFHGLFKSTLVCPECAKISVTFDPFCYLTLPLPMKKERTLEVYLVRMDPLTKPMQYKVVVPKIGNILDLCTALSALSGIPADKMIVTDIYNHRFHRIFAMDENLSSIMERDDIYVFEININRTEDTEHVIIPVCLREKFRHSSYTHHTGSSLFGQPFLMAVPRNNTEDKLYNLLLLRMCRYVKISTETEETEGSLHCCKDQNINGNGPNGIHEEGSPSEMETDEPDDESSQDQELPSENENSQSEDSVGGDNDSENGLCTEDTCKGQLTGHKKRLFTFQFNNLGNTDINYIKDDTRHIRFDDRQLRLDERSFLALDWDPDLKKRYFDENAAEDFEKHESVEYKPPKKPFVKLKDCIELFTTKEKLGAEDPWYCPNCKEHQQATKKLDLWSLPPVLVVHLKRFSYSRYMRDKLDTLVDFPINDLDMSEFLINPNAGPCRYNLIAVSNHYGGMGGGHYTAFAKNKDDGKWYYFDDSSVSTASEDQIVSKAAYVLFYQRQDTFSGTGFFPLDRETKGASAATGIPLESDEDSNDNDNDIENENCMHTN
Procedure, shortened: as §1

USP16 = USP16 (UniProt Q9Y5T5)
Sequence of USP16 (Q9Y5T5 whole entry, looked up): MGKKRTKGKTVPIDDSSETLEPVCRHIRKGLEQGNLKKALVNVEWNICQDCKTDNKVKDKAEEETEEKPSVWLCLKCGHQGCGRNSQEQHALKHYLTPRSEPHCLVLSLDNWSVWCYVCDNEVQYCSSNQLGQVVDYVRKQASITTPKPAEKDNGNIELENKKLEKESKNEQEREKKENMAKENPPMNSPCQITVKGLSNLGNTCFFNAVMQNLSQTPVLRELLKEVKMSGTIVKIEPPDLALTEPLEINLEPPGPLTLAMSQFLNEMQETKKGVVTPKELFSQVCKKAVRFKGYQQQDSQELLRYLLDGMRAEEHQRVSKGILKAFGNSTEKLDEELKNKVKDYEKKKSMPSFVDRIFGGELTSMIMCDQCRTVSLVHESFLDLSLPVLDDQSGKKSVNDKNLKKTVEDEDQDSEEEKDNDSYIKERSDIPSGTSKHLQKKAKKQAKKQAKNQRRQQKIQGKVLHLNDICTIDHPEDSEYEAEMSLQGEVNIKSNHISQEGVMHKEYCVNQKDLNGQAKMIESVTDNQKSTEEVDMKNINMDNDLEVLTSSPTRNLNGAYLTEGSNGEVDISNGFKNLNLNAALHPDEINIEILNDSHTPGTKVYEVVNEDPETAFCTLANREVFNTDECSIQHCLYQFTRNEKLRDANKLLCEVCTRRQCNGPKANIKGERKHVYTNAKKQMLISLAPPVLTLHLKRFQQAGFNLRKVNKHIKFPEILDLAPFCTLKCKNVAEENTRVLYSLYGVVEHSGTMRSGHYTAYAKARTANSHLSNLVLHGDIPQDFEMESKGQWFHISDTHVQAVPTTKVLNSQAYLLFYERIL
Procedure, shortened: as §1

Measured: log2 ratio of Biotin-Ahx-Ub-VS probe labelling

O=C(CCl)NCC(=O)N1CCCC1
active: UCHL1 -1.42
inactive: OTUD6B -0.139 | OTUD7B -0.187 | PRPF8 -0.0276 | PSMD7 -0.18 | UCHL3 0.0513 | UCHL5 -0.323 | USP10 -0.0856 | USP15 -0.0663 | USP16 0.0192

Cc1ccc(N2CCC(NC(=O)CCl)C2=O)cc1 (stereo not given)
active: UCHL1 -1.67
inactive: OTUD6B 0.0252 | OTUD7B -0.741 | PRPF8 -0.0776 | PSMD7 0.0257 | UCHL3 0.299 | UCHL5 -0.0673 | USP10 -0.174 | USP15 0.106 | USP16 -0.702

Cc1cccn2cc(CCNC(=O)CCl)nc12.Cl
inactive: OTUD6B -0.414 | OTUD7B -0.338 | PRPF8 0.19 | PSMD7 -0.207 | UCHL3 0.136 | UCHL5 -0.00232 | USP10 -0.0824 | USP15 -0.191 | USP16 -0.607
active: UCHL1 -1.98

CC(NC(=O)CCl)c1cccc2ccccc12 (stereo not given)
inactive: OTUD6B -0.00256 | PRPF8 -0.109 | PSMD7 0.0463 | UCHL5 -0.585 | USP10 -0.00367 | USP15 -0.21 | USP16 0.303
active: OTUD7B -1.46 | UCHL1 -1.35 | UCHL3 -1.96

Cc1cccc(N(CCC#N)C(=O)CCl)c1C
active: OTUD7B -1.2 | UCHL1 -1.09
inactive: OTUD6B 0.027 | PRPF8 0.241 | PSMD7 0.0381 | UCHL3 0.389 | UCHL5 -0.0436 | USP10 -0.0111 | USP15 -0.0542 | USP16 -0.0303

Cc1cccc(C(CNC(=O)CCl)N2CCOCC2)c1.Cl (stereo not given)
active: UCHL1 -1.07
inactive: OTUD6B -0.0947 | OTUD7B -0.255 | PRPF8 -0.0193 | PSMD7 -0.183 | UCHL3 0.278 | UCHL5 -0.182 | USP10 -0.0807 | USP15 -0.0506 | USP16 -0.147

COCC[C@@H](NC(=O)CCl)c1ccccc1
active: UCHL1 -1.4
inactive: OTUD6B 0.0947 | OTUD7B -0.357 | PRPF8 -0.103 | PSMD7 -0.216 | UCHL3 0.334 | UCHL5 -0.0927 | USP10 0.0397 | USP15 -0.00696 | USP16 -0.303

Cc1cccc(NC(=O)CCl)c1C
inactive: OTUD6B -0.273 | OTUD7B -0.61 | PRPF8 0.0787 | PSMD7 -0.631 | UCHL1 -0.766 | UCHL5 -0.0693 | USP10 -0.292 | USP15 -0.43 | USP16 -0.691
active: UCHL3 -1.39

CC(NC(=O)CCl)c1ccc2[nH]ncc2c1 (stereo not given)
inactive: OTUD6B -0.241 | PRPF8 -0.0557 | PSMD7 -0.245 | UCHL3 0.289 | UCHL5 -0.328 | USP10 -0.179 | USP15 -0.271 | USP16 -0.601
active: OTUD7B -1.52 | UCHL1 -1.1

O=C(CCl)NC1CCC(C(F)(F)F)CC1 (stereo not given)
active: UCHL1 -1.31
inactive: OTUD6B -0.153 | OTUD7B -0.576 | PRPF8 0.103 | PSMD7 -0.258 | UCHL3 0.327 | UCHL5 -0.0657 | USP10 -0.141 | USP15 -0.158 | USP16 -0.000805

Cc1n[nH]c(=O)c2c(NC(=O)CCl)oc(C)c12
inactive: OTUD6B 0.111 | OTUD7B -0.365 | PRPF8 0.175 | PSMD7 0.0225 | UCHL1 -0.344 | UCHL3 0.303 | UCHL5 -0.0452 | USP10 -0.0909 | USP15 -0.014 | USP16 -0.0991

CN(CCc1ncc(Br)cn1)C(=O)CCl.Cl
inactive: OTUD6B -0.311 | PRPF8 -0.0479 | PSMD7 -0.205 | UCHL3 0.504 | UCHL5 -0.318 | USP10 -0.276 | USP15 -0.463 | USP16 -0.32
active: OTUD7B -1.39 | UCHL1 -1.55

CCC1c2ccsc2CCN1C(=O)CCl (stereo not given)
active: UCHL1 -1.35
inactive: OTUD6B -0.158 | OTUD7B -0.505 | PRPF8 0.237 | PSMD7 -0.0765 | UCHL3 -0.00293 | UCHL5 -0.25 | USP10 -0.134 | USP15 -0.298 | USP16 -0.5

N#Cc1cnn(-c2ccccc2)c1NC(=O)CCl
active: OTUD7B -1.83 | UCHL1 -1.35
inactive: OTUD6B -0.394 | PRPF8 -0.0739 | PSMD7 -0.397 | UCHL3 0.168 | UCHL5 -0.235 | USP10 -0.0214 | USP15 -0.516 | USP16 -0.0136
